# Data from PubChem BioAssay (EPA / NIEHS).
# Inconclusive results are not listed. Active and inactive are the calls of the source. Rule for the calls: active = hit-call score of the fitted dose curve at least 0.9, where 1 is the maximum; inconclusive = response in the unintended direction; inactive = score below 0.9.
# Tests used:
# [1] = target: human Protein Tyrosine Phosphatase Non-receptor Type 6 (PTPN6), PTPN6 (gene 5777) (UniProt P29350); test: NVS_ENZ_hPTPN6: NovaScreen (NVS) Enzymatic Assay for human Protein Tyrosine Phosphatase Non-receptor Type 6 (PTPN6) (AID 2283210)
# Chain of human Protein Tyrosine Phosphatase Non-receptor Type 6 (PTPN6), PTPN6 (gene 5777) (P29350 whole entry, looked up): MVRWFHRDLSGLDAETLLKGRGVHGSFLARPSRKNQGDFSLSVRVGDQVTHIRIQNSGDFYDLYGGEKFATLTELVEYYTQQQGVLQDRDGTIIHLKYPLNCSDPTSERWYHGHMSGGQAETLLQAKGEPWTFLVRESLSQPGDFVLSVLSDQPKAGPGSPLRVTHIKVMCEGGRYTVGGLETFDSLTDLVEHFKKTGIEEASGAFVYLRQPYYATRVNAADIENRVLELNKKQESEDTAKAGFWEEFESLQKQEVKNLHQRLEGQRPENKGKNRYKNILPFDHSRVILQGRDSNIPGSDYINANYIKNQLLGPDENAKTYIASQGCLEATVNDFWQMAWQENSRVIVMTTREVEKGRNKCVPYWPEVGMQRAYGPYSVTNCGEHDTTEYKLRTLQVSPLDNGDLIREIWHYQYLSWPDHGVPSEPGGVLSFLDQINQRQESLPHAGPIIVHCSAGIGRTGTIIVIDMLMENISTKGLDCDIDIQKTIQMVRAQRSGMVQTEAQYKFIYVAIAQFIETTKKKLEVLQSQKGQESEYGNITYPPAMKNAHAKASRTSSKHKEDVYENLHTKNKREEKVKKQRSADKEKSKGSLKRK
# Method in brief: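 Cell-free assay with recombinant PTPN6 expressed in SF9 cells, fluorescent substrate, product separated from substrate by electrophoretic mobility shift; read 1.33 hours after dosing. Primary screen in duplicate at 25 uM, actives retested in concentration series; DMSO baseline.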
# [2] = target: human Protein Tyrosine Phosphatase Non-receptor Type 2 (PTPN2), PTPN2 (gene 5771) (UniProt P17706); test: NVS_ENZ_hPTPN2: NovaScreen (NVS) Enzymatic Assay for human Protein Tyrosine Phosphatase Non-receptor Type 2 (PTPN2) (AID 2283207)
# Method in brief: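 Cell-free recombinant enzyme with fluorescent substrate, product separated by electrophoretic mobility shift; read 1 h after dosing. Primary screen single concentration (25 uM) in duplicate; actives followed in concentration series; loss of signal versus DMSO.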
# [3] = target: human Protein Tyrosine Phosphatase Non-receptor Type 9 (PTPN9), PTPN9 (gene 5780) (UniProt P43378); test: NVS_ENZ_hPTPN9: NovaScreen (NVS) Enzymatic Assay for human Protein Tyrosine Phosphatase Non-receptor Type 9 (PTPN9) (AID 2283209)
# Chain of human Protein Tyrosine Phosphatase Non-receptor Type 9 (PTPN9), PTPN9 (gene 5780) (P43378 whole entry, looked up): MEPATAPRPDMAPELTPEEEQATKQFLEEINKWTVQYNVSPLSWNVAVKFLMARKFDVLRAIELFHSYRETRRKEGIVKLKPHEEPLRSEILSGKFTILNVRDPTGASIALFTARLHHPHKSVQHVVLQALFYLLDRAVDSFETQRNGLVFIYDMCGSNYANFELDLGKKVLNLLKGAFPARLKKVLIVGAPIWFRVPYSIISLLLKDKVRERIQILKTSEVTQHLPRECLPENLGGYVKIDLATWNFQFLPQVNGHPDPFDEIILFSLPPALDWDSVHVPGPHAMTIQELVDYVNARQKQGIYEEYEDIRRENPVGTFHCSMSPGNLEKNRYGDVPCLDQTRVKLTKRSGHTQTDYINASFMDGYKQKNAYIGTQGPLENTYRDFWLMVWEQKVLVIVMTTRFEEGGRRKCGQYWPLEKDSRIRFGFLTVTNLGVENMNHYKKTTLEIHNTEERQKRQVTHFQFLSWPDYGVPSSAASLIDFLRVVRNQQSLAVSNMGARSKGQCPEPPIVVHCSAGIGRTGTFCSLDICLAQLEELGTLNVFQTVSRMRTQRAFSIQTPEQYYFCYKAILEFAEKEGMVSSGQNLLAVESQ
# Method in brief: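 Sf9-expressed enzyme in a cell-free assay, fluorescence read 1.33 h after dosing with mobility-shift separation of substrate and product. Tested at 25 uM in duplicate, then up to 50 uM; signal loss versus DMSO.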
# [4] = target: Serine/threonine-protein phosphatase PP1-alpha catalytic subunit (Homo sapiens) (UniProt P62136); test: NVS_ENZ_hPPP1CA: NovaScreen (NVS) Enzymatic Assay for human Protein Phosphatase 1 Aatalytic subunit Alpha (PPP1CA) (AID 2283200)
# Chain of Serine/threonine-protein phosphatase PP1-alpha catalytic subunit (Homo sapiens) (P62136 whole entry, looked up): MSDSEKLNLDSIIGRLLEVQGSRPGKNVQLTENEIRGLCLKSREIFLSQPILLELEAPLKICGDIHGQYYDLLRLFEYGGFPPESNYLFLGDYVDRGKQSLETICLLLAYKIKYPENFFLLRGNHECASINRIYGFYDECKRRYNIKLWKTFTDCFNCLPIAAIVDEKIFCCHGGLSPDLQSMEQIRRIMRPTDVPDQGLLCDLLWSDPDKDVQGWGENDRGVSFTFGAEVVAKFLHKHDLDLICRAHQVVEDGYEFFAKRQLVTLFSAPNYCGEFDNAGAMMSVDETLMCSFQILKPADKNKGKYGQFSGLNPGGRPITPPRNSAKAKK
# Method in brief: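 Recombinant enzyme activity read by fluorescence with electrophoretic mobility shift separating substrate from product, 1.33 h after dosing; loss of signal vs DMSO baseline. Primary screen in duplicate at 25 uM; actives retested in concentration-response up to 50 uM.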
# [5] = target: human Protein Tyrosine Phosphatase Non-receptor Type 1 (PTPN1), PTPN1 (gene 5770) (UniProt P18031); test: NVS_ENZ_hPTPN1: NovaScreen (NVS) Enzymatic Assay for human Protein Tyrosine Phosphatase Non-receptor Type 1 (PTPN1) (AID 2283201)
# Method in brief: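 Cell-free fluorogenic-substrate activity assay on recombinant enzyme, read 1.33 h after dosing by fluorescence and electrophoretic mobility shift; loss of signal vs DMSO baseline. Primary screen in duplicate at 25 uM, hits then run in concentration-response up to 50 uM.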
# [6] = target: human Phosphatase and Tensin Homolog (PTEN), PTEN (gene 5728) (UniProt P60484); test: NVS_ENZ_hPTEN: NovaScreen (NVS) Enzymatic Assay for human Phosphatase and Tensin Homolog (PTEN) (AID 2283203)
# Method in brief: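 Cell-free recombinant human PTEN with fluorescent substrate; product separated by electrophoretic mobility shift and read by fluorescence 1 h after dosing. Primary screen in duplicate at 25 uM, actives followed in concentration series versus DMSO.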
# [7] = target: Tyrosine-protein phosphatase non-receptor type 12 (Homo sapiens) (UniProt Q05209); test: NVS_ENZ_hPTPN12: NovaScreen (NVS) Enzymatic Assay for human Protein Tyrosine Phosphatase Non-receptor Type 12 (PTPN12) (AID 2283204)
# Method in brief: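 Single-concentration duplicates (25 uM) preceded singleton concentration-response up to 50 uM for chemicals passing threshold. Cell-free recombinant PTPN12 activity was read 1.33 h after dosing via fluorescence after mobility-shift separation; loss of signal versus DMSO.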
# [8] = target: human Protein Tyrosine Phosphatase Receptor Type B (PTPRB), PTPRB (gene 5787) (UniProt P23467); test: NVS_ENZ_hPTPRB: NovaScreen (NVS) Enzymatic Assay for human Protein Tyrosine Phosphatase Receptor Type B (PTPRB) (AID 2283211)
# Method in brief: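 Recombinant human PTPRB with a fluorescent substrate, product separated by electrophoretic mobility shift; read 1 h after dosing. Primary screen in duplicate at 25 uM; actives then retested in concentration series; loss of signal versus DMSO.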
# [9] = target: human Protein Tyrosine Phosphatase Receptor Type F (PTPRF), PTPRF (gene 5792) (UniProt P10586); test: NVS_ENZ_hPTPRF: NovaScreen (NVS) Enzymatic Assay for human Protein Tyrosine Phosphatase Receptor Type F (PTPRF) (AID 2283213)
# Chain of human Protein Tyrosine Phosphatase Receptor Type F (PTPRF), PTPRF (gene 5792) (P10586 whole entry, looked up): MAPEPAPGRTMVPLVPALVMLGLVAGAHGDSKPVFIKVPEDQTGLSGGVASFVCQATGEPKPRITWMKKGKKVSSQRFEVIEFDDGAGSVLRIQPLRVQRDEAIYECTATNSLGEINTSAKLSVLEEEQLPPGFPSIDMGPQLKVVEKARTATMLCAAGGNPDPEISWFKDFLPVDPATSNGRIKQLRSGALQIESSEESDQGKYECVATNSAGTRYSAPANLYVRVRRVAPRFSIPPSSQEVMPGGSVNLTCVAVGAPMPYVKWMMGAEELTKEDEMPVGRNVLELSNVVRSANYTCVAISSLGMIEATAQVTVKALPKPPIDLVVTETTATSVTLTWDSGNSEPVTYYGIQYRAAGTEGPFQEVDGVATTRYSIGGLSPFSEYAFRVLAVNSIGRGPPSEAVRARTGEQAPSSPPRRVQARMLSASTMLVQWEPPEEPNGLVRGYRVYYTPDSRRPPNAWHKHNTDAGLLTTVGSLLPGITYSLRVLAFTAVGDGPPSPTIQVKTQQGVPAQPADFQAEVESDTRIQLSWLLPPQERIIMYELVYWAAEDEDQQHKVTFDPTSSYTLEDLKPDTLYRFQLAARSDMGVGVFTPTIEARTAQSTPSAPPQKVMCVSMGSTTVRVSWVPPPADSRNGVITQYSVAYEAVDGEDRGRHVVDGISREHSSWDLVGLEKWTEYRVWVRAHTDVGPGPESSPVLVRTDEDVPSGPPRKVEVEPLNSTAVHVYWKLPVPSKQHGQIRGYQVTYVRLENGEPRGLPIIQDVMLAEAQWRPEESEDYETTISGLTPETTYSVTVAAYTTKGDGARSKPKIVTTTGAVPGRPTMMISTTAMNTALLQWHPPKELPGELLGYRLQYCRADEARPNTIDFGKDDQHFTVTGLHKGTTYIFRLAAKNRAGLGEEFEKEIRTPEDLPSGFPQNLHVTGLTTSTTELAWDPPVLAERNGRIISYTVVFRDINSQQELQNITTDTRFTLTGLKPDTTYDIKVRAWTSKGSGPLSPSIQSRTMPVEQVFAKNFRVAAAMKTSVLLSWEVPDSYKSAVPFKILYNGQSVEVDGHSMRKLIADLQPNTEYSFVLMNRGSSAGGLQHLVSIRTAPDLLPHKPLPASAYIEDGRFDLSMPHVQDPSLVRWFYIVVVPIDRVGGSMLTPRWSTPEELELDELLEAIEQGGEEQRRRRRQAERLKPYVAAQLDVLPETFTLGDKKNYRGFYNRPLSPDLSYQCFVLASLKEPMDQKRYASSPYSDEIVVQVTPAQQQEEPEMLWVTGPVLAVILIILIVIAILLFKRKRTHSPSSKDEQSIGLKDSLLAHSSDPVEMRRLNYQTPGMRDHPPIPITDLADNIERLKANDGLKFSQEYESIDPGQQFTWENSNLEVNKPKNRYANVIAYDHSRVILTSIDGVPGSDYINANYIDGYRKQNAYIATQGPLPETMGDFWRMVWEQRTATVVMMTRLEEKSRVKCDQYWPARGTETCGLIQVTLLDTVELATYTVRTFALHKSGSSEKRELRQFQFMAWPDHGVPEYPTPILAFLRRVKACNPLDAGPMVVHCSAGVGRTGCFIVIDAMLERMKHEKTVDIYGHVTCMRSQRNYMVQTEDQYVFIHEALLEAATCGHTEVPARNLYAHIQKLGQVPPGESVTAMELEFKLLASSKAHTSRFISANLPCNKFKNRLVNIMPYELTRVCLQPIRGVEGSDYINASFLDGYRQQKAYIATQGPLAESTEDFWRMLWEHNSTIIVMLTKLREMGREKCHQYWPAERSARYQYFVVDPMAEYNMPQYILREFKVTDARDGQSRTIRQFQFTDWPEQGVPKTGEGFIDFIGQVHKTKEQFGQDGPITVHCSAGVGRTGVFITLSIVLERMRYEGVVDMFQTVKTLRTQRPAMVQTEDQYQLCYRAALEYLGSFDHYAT
# Method in brief: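 Cell-free fluorescence enzyme assay with recombinant protein and substrate; product separated by electrophoretic mobility shift. Read 1 h after dosing, single 25 uM duplicate screen, then concentration-response up to 50 uM; loss of signal vs DMSO.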
# [10] = target: human Protein Tyrosine Phosphatase Receptor Type M (PTPRM), PTPRM (gene 5797) (UniProt P28827); test: NVS_ENZ_hPTPRM: NovaScreen (NVS) Enzymatic Assay for human Protein Tyrosine Phosphatase Receptor Type M (PTPRM) (AID 2283215)
# Method in brief: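 Cell-free recombinant PTPRM with fluorogenic substrate; product separated from substrate by electrophoretic mobility shift and read by fluorescence, 1.33 h after dosing. Primary screen single concentration (25 uM) in duplicate; actives retested in concentration series; loss of signal versus DMSO.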
# [11] = target: human Raf-1 Proto-Oncogene, serine/threonine Kinase (RAF1), RAF1 (gene 5894) (UniProt P04049); test: NVS_ENZ_hRAF1: NovaScreen (NVS) Enzymatic Assay for human Raf-1 Proto-Oncogene, serine/threonine Kinase (RAF1) (AID 2283216)
# Method in brief: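 Cell-free recombinant kinase with specific fluorescent substrate, product separated by electrophoretic mobility shift; read 1 h after dosing. Primary screen at 25 uM in duplicate; hits then run in concentration-response up to 50 uM, fitted as loss of signal versus DMSO.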
# [12] = target: human Sirtuin 2 (SIRT2), SIRT2 (gene 22933) (UniProt Q8IXJ6); test: NVS_ENZ_hSIRT2: NovaScreen (NVS) Enzymatic Assay for human Sirtuin 2 (SIRT2) (AID 2283217)
# Chain of human Sirtuin 2 (SIRT2), SIRT2 (gene 22933) (Q8IXJ6 whole entry, looked up): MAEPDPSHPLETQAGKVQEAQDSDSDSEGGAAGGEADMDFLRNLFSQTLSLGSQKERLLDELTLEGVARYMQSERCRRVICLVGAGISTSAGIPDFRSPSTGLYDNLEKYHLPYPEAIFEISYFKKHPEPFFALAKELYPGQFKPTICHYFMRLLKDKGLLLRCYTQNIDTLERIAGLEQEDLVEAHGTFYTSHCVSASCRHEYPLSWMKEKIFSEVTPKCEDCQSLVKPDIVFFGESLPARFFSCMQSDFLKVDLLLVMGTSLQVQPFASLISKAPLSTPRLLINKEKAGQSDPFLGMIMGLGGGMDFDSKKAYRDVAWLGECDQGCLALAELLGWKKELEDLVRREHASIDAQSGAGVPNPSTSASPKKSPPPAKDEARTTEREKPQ
# Method in brief: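 Cell-free recombinant human SIRT2, fluorescent substrate with product separated by electrophoretic mobility shift, 1 hr. Screened in duplicate at 25 uM; hits rerun singly in concentration-response up to 50 uM, relative to DMSO.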
# [13] = target: human Protein Tyrosine Phosphatase Non-receptor Type 4 (PTPN4), PTPN4 (gene 5775) (UniProt P29074); test: NVS_ENZ_hPTPN4: NovaScreen (NVS) Enzymatic Assay for human Protein Tyrosine Phosphatase Non-receptor Type 4 (PTPN4) (AID 2283208)
# Method in brief: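 Cell-free assay of PTPN4 expressed in Sf9 cells, using a fluorescent substrate with product separated by mobility shift; read 1.33 h after dosing. Single-point screen at 25 uM, then concentration-response up to 50 uM. Loss of signal relative to DMSO.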
# [14] = target: human Protein Phosphatase, Mg2+/Mn2+ Dependent 1A (PPM1A), PPM1A (gene 5494) (UniProt P35813); test: NVS_ENZ_hPPM1A: NovaScreen (NVS) Enzymatic Assay for human Protein Phosphatase, Mg2+/Mn2+ Dependent 1A (PPM1A) (AID 2283198)
# Chain of human Protein Phosphatase, Mg2+/Mn2+ Dependent 1A (PPM1A), PPM1A (gene 5494) (P35813 whole entry, looked up): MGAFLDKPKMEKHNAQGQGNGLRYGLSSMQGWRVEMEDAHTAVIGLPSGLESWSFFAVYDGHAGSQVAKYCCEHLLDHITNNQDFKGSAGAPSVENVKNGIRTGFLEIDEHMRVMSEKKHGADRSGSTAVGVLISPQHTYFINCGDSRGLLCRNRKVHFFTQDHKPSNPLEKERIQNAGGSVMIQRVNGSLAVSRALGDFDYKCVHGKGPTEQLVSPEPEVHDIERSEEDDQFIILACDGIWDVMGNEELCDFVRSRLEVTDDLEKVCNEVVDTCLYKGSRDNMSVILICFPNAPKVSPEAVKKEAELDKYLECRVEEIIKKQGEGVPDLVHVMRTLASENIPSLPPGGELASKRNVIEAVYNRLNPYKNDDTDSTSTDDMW
# Method in brief: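 Cell-free recombinant PPM1A phosphatase assay with fluorescent substrate, read 1 h after dosing by electrophoretic mobility shift. Chemicals screened in duplicate at 25 uM, then in concentration-response up to 50 uM; loss of activity versus DMSO.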
# [15] = target: Tyrosine-protein phosphatase non-receptor type 13 (Homo sapiens) (UniProt Q12923); test: NVS_ENZ_hPTPN13: NovaScreen (NVS) Enzymatic Assay for human Protein Tyrosine Phosphatase Non-receptor Type 13 (PTPN13) (AID 2283205)
# Method in brief: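 Cell-free assay of recombinant human PTPN13 with a fluorescent substrate, product separated by electrophoretic mobility shift and read 0.5 h after dosing. Primary screen at 25 uM in duplicate, then concentration-response up to 50 uM. Loss of signal fitted against DMSO.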
# [16] = target: Tyrosine-protein phosphatase non-receptor type 11 (Homo sapiens) (UniProt Q06124); test: NVS_ENZ_hPTPN11: NovaScreen (NVS) Enzymatic Assay for human Protein Tyrosine Phosphatase Non-receptor Type 11 (PTPN11) (AID 2283202)
# Chain of Tyrosine-protein phosphatase non-receptor type 11 (Homo sapiens) (Q06124 whole entry, looked up): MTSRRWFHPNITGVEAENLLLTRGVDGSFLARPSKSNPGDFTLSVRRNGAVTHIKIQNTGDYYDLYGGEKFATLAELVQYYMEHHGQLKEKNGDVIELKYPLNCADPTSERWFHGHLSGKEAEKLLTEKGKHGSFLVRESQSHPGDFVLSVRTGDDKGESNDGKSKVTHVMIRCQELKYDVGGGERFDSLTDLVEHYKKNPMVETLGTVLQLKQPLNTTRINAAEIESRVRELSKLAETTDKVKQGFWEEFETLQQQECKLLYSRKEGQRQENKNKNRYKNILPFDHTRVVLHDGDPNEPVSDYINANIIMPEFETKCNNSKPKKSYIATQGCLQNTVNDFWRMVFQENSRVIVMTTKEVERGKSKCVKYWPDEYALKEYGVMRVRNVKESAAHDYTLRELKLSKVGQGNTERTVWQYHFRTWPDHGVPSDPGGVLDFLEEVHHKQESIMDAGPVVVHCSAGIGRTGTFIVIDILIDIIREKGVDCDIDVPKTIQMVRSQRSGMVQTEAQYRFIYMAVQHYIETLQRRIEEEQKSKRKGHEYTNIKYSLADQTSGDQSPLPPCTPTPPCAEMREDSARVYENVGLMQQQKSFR
# Method in brief: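 Recombinant human PTPN11 activity on a fluorescent substrate, with substrate/product separated by electrophoretic mobility shift; read 0.5 h after dosing, loss of signal vs DMSO. Duplicate 25 uM screen, then concentration-response up to 50 uM.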
# [17] = target: human Protein Tyrosine Phosphatase Receptor Type C (PTPRC), PTPRC (gene 5788) (UniProt P08575); test: NVS_ENZ_hPTPRC: NovaScreen (NVS) Enzymatic Assay for human Protein Tyrosine Phosphatase Receptor Type C (PTPRC) (AID 2283212)
# Method in brief: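 Yeast-extracted human PTPRC used in a cell-free colorimetric enzyme activity read-out, 1 h after dosing. Primary screen in duplicate at 25 uM; actives rerun in concentration-response up to 50 uM, DMSO as baseline.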
# PPP2CA (gene 5515) = PPP2CA (gene 5515) (UniProt P67775); test: NVS_ENZ_hPPP2CA: NovaScreen (NVS) Enzymatic Assay for human Protein Phosphatase 2 Aatalytic subunit Alpha (PPP2CA) (AID 2283199)
# Method in brief: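 Recombinant human PPP2CA with fluorescent substrate; product separated from substrate by electrophoretic mobility shift, read 1.33 h after dosing. Duplicate single-point at 25 uM, then singleton concentration-response up to 50 uM; loss of signal versus DMSO.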
# [18] = target: human Rho Associated Coiled-coil Containing Protein Kinase 1 (ROCK1), ROCK1 (gene 6093) (UniProt Q13464); test: NVS_ENZ_hROCK1: NovaScreen (NVS) Enzymatic Assay for human Rho Associated Coiled-coil Containing Protein Kinase 1 (ROCK1) (AID 2283214)
# Method in brief: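 Cell-free recombinant human ROCK1 activity assay; fluorescent substrate and product separated by electrophoretic mobility shift, read 1 h after dosing. Screened in duplicate at 25 uM; loss of signal versus DMSO baseline scored as inhibition.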
# [19] = target: Tyrosine-protein phosphatase non-receptor type 14 (Homo sapiens) (UniProt Q15678); test: NVS_ENZ_hPTPN14: NovaScreen (NVS) Enzymatic Assay for human Protein Tyrosine Phosphatase Non-receptor Type 14 (PTPN14) (AID 2283206)
# Method in brief: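 Cell-free recombinant human PTPN14 with fluorescent substrate, read 0.5 h after dosing by fluorescence and electrophoretic mobility shift separating substrate from product. Primary screen at 25 uM in duplicate; hits run to 50 uM maximum; loss of signal versus DMSO.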
compound,measurement,setting,value
Nn1cnnc1,outcome,[1],inactive
Cc1cc(O)ccc1Cl,outcome,[2],inactive
same,outcome,[3],inactive
same,outcome,[1],inactive
C1CC2OC2CC1C1CO1 (stereo not drawn),outcome,[3],inactive
same,outcome,[1],inactive
ClC1=C(Cl)[C@]2(Cl)[C@@H]3[C@@H](Cl)[C@H]4O[C@H]4[C@@H]3C1(Cl)C2(Cl)Cl,outcome,[4],inactive
O=C(O)C(F)(F)C(F)(F)C(F)(F)C(F)(F)C(F)(F)C(F)(F)C(F)(F)C(F)(F)F,outcome,[5],inactive
same,outcome,[6],inactive
same,outcome,[7],inactive
same,AC50,[3],25 µM (active)
same,outcome,[8],inactive
same,outcome,[9],inactive
same,outcome,[10],inactive
same,outcome,[11],inactive
CCCCCCOC(=O)c1ccccc1C(=O)OCCCCCC,outcome,[12],inactive
CN(C)c1nc(=O)n(C2CCCCC2)c(=O)n1C,outcome,[13],inactive
NS(=O)(=O)C(F)(F)C(F)(F)C(F)(F)C(F)(F)C(F)(F)C(F)(F)C(F)(F)C(F)(F)F,outcome,[14],inactive
CC(C)C(=O)OCC(C)(C)C(OC(=O)C(C)C)C(C)C (stereo not drawn),outcome,[4],inactive
same,outcome,[15],inactive
same,outcome,[2],inactive
same,outcome,[13],inactive
same,outcome,[10],inactive
same,outcome,[11],inactive
Oc1ccc(C(c2ccc(O)cc2)(C(F)(F)F)C(F)(F)F)cc1,outcome,[5],inactive
same,outcome,[16],inactive
same,outcome,[11],inactive
same,AC50,[12],25 µM (active)
CCC(C)c1cc([N+](=O)[O-])cc([N+](=O)[O-])c1O (stereo not drawn),outcome,[14],inactive
same,AC50,[17],25 µM (active)
O=C(O)C(F)(F)C(F)(F)C(F)(F)C(F)(F)C(F)(F)F,outcome,[5],inactive
same,outcome,[16],inactive
same,outcome,[6],inactive
same,outcome,[2],inactive
same,outcome,[13],inactive
same,outcome,[3],inactive
same,outcome,[8],inactive
same,outcome,[11],inactive
Cc1cc2c3c(c1)C(c1ccccc1)=N[C@@H](NC(=O)c1ccncc1)C(=O)N3CC2,outcome,[14],inactive
same,outcome,[10],inactive
same,outcome,[12],inactive
Cc1cccc([N+](=O)[O-])c1,outcome,[4],inactive
same,outcome,[6],inactive
same,outcome,[11],inactive
same,outcome,[12],inactive
O=S(=O)(O)C(F)(F)C(F)(F)C(F)(F)C(F)(F)C(F)(F)C(F)(F)F,outcome,[6],inactive
same,outcome,[9],inactive
same,outcome,[10],inactive
same,AC50,[12],11.4 µM (active)
Cc1cc(-c2ccc(N)c(C)c2)ccc1N,outcome,PPP2CA (gene 5515),inactive
same,outcome,[4],inactive
O=C(O)C(F)(F)C(F)(F)C(F)(F)C(F)(F)C(F)(F)C(F)(F)C(F)(F)C(F)(F)C(F)(F)F,AC50,[4],43.3 µM (active)
same,AC50,[17],15.8 µM (active)
CCOCCOC(C)=O,outcome,[5],inactive
same,outcome,[1],inactive
CC#Cc1cc(C)nc(Nc2ccccc2)n1,outcome,[18],inactive
Oc1ccc(Cl)cc1Cl,outcome,[9],inactive
CC1=C2C[C@H]3[C@@H](CC=C4C[C@@H](O)CC[C@@]43C)[C@@H]2CC[C@]12O[C@@H]1C[C@H](C)CN[C@H]1[C@H]2C,outcome,[5],inactive
same,outcome,[16],inactive
same,outcome,[7],inactive
same,AC50,[15],6.4 µM (active)
same,outcome,[19],inactive
same,AC50,[13],16 µM (active)
same,outcome,[3],inactive
C=CC(N)=O,outcome,[14],inactive
same,outcome,[9],inactive
Clc1ccc(C(c2ccccc2Cl)C(Cl)(Cl)Cl)cc1 (stereo not drawn),outcome,[14],inactive
same,outcome,[4],inactive
